In PubChem BioAssay:
Records with an inconclusive call do not appear. Active and inactive are the calls of the source.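 The calls were made as follows, unless noted: active = normalized viability below 100% at a tested concentration; inactive = the rest.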

Experiments:
[1] = growth inhibition of DIPG glioma cells, dose response, cell-based, SU-DIPG-XVII, MIPE5.0, CellTiter-Glo, qHTS (AID 1347060; cut-off not given, nearly all actives have AC50 up to about 26 µM;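 as to AC50: cells exposed to compound for 48 hours before viability readout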); conditions: SU-DIPG-XVII viability, CellTiter-Glo ATP luminescence
[2] = growth inhibition of DIPG glioma cells, dose response, cell-based, SU-DIPG-XIII, MIPE4.0, CellTiter-Glo, qHTS (AID 1347061; cut-off not given, nearly all actives have AC50 up to about 37 µM;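 also: cells exposed to compound for 48 hours before readout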); conditions: SU-DIPG-XIII viability, CellTiter-Glo ATP luminescence
[3] = growth inhibition of DIPG glioma cells, dose response, cell-based, JHH-DIPG-1, MIPE4.0, CellTiter-Glo, qHTS (AID 1347062; cut-off not given, nearly all actives have AC50 up to about 27 µM;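 as to AC50: cells exposed to compound for two days before readout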); conditions: JHH-DIPG-1 viability, CellTiter-Glo ATP luminescence
[4] = growth inhibition of DIPG glioma cells, dose response, cell-based, SU-DIPG-IV, MIPE4.0, CellTiter-Glo, qHTS (AID 1347063; cut-off not given, nearly all actives have AC50 up to about 30 µM;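 also: compound exposure lasted 48 hours before the viability readout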); conditions: SU-DIPG-IV viability, CellTiter-Glo ATP luminescence
[5] = viability loss in pontine glioma line – cell-based, SU-DIPG-XXV, MIPE5.0, CellTiter-Glo, qHTS, dose response (AID 1347065; cut-off not given, nearly all actives have AC50 up to about 26 µM;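 also: cells exposed to compound for 48 hours before ATP readout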); conditions: CellTiter-Glo ATP luminescence
[6] = SU-DIPG-VI glioma cell viability, MIPE4.0 library, CellTiter-Glo luminescence, qHTS (AID 1347066; cut-off not given, nearly all actives have AC50 up to about 30 µM;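 also: cells exposed to compound for 48 hours before readout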); conditions: CellTiter-Glo ATP luminescence
[7] = sensitizers of A549 cells to miR-34 induction, primary screen, imaging, A549 dox-inducible miR-34, nuclei and caspase counts (AID 1347080;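 active = compounds whose cell count with miR-34 switched on is under 0.7 times the count with it off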); conditions: A549 miR-34 inducible, Hoechst nuclei count, 48 h
[8] = modifiers of HSF1 nuclear foci, imaging, Selleck Cancer Library (AID 1347162; in the data active = plate-normalised HSF1 focus index below about 0.46); conditions: human cells, at 10 µM; SSMD: measured here: HSF1 foci SSMD mean; cell count: measured here: cell number; plate-normalised HSF1 focus index: stronger effect = lower value
[9] = survival rescue of mitochondrial mutant cells in low glucose, primary screen, MELAS cybrids, Rieske KO mouse fibroblasts, CellTiter-Glo (AID 1508586;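 active = mean z-score across replicates of 1.96 or higher in either the MELAS or the Rieske mutant cell line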;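 also: z relative to plate mean and SD of compound and empty wells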)
[10] = ovarian cancer cell viability with rucaparib, profiling panel, oncology-focused library, rucaparib conditional (AID 1508598); conditions: patient-derived ovarian cancer cells, CellTiter-Glo viability, 144 h, stronger effect = lower value
[11] = JHH-DIPG-1 glioma cell viability, MIPE5.0 library, CellTiter-Glo luminescence, qHTS (AID 1347067; cut-off not given, nearly all actives have AC50 up to about 26 µM;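 also: cells exposed to compound for 48 hours before readout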); conditions: JHH-DIPG-1 glioma viability, CellTiter-Glo ATP luminescence
[12] = SU-DIPG-XXV glioma cell viability, MIPE5.0 library, qHTS (AID 1347068; cut-off not given, nearly all actives have IC50 up to about 30 µM;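 as to IC50: cells exposed to compound for 48 hours before viability readout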)
[13] = at 0.000305 µM, OCI-C5x cells, with rucaparib 10 µM, 100% = cells with rucaparib alone
[14] = at 0.000305 µM, OCI-C5x cells, without rucaparib
[15] = at 0.000305 µM, OCI-P5x cells, with rucaparib 20 µM, 100% = cells with rucaparib alone
[16] = at 0.000305 µM, OCI-P5x cells, without rucaparib
[17] = at 0.00122 µM, OCI-C5x cells, with rucaparib 10 µM, 100% = cells with rucaparib alone
[18] = at 0.00122 µM, OCI-C5x cells, without rucaparib
[19] = at 0.00122 µM, OCI-P5x cells, with rucaparib 20 µM, 100% = cells with rucaparib alone
[20] = at 0.00122 µM, OCI-P5x cells, without rucaparib
[21] = at 0.00488 µM, OCI-C5x cells, with rucaparib 10 µM, 100% = cells with rucaparib alone
[22] = at 0.00488 µM, OCI-C5x cells, without rucaparib
[23] = at 0.00488 µM, OCI-P5x cells, with rucaparib 20 µM, 100% = cells with rucaparib alone
[24] = at 0.00488 µM, OCI-P5x cells, without rucaparib
[25] = at 0.0195 µM, OCI-C5x cells, with rucaparib 10 µM, 100% = cells with rucaparib alone
[26] = at 0.0195 µM, OCI-C5x cells, without rucaparib
[27] = at 0.0195 µM, OCI-P5x cells, with rucaparib 20 µM, 100% = cells with rucaparib alone
[28] = at 0.0195 µM, OCI-P5x cells, without rucaparib
[29] = at 0.0781 µM, OCI-C5x cells, with rucaparib 10 µM, 100% = cells with rucaparib alone
[30] = at 0.0781 µM, OCI-C5x cells, without rucaparib
[31] = at 0.0781 µM, OCI-P5x cells, with rucaparib 20 µM, 100% = cells with rucaparib alone
[32] = at 0.0781 µM, OCI-P5x cells, without rucaparib
[33] = at 0.313 µM, OCI-C5x cells, with rucaparib 10 µM, 100% = cells with rucaparib alone
[34] = at 0.313 µM, OCI-C5x cells, without rucaparib
[35] = at 0.313 µM, OCI-P5x cells, with rucaparib 20 µM, 100% = cells with rucaparib alone
[36] = at 0.313 µM, OCI-P5x cells, without rucaparib
[37] = at 1.25 µM, OCI-C5x cells, with rucaparib 10 µM, 100% = cells with rucaparib alone
[38] = at 1.25 µM, OCI-C5x cells, without rucaparib
[39] = at 1.25 µM, OCI-P5x cells, with rucaparib 20 µM, 100% = cells with rucaparib alone
[40] = at 1.25 µM, OCI-P5x cells, without rucaparib
[41] = at 5 µM, OCI-C5x cells, with rucaparib 10 µM, 100% = cells with rucaparib alone
[42] = at 5 µM, OCI-C5x cells, without rucaparib
[43] = at 5 µM, OCI-P5x cells, with rucaparib 20 µM, 100% = cells with rucaparib alone
[44] = at 5 µM, OCI-P5x cells, without rucaparib

O=C(NCCCNc1nc(Nc2cccc(NC(=O)N3CCCC3)c2)ncc1I)c1cccs1
-0.479: z-score ([9]; Rieske KO mouse fibroblast survival, CellTiter-Glo 72 h)
2780: cell count ([7]; measured here: total cells with miR-34 induction, stronger effect = lower value)
2940: cell count ([7]; measured here: total cells without miR-34 induction)
7460: cell count [8]
1.03: fold change ([7]; measured here: relative caspase fold change +Dox/-Dox)
inactive: fold change ([7]; stronger effect = lower value, cell number ratio, induced over uninduced) 0.948 | plate-normalised HSF1 focus index [8] 0.877 | z-score ([9]; MELAS cybrid survival, CellTiter-Glo 48 h, stronger effect = higher value) -0.385 | viability [10, 13] 115% | viability [10, 14] 106% | viability [10, 17] 116% | viability [10, 18] 102% | viability [10, 21] 110% | viability [10, 24] 103% | viability [10, 25] 112% | viability [10, 26] 102% | viability [10, 27] 104% | viability [10, 28] 101% | viability [10, 29] 123% | viability [10, 30] 112% | viability [10, 32] 106% | viability [10, 33] 137% | viability [10, 34] 120% | viability [10, 37] 122% | viability [10, 38] 120% | viability [10, 42] 127%
active: AC50 [1] 16.6 µM | AC50 [2] 20.9 µM | AC50 [3] 23.5 µM | AC50 [4] 14.8 µM | AC50 [5] 3.72 µM | AC50 [6] 20.9 µM | viability [10, 15] 91.2% | viability [10, 16] 89.1% | viability [10, 19] 97.1% | viability [10, 20] 94.8% | viability [10, 22] 97.8% | viability [10, 23] 97.7% | viability [10, 31] 99.5% | viability [10, 35] 98.3% | viability [10, 36] 99.8% | viability [10, 39] 85.2% | viability [10, 40] 99.1% | viability [10, 41] 76.6% | viability [10, 43] 68.2% | viability [10, 44] 91.4%
-3.5: SSMD [8]

CCNC(=O)CCC/C=C\C[C@@H]1[C@@H](/C=C/C(O)CCc2ccccc2)[C@@H](O)C[C@@H]1O (some centres undefined)
inactive: outcome [1] | outcome [2] | outcome [3] | outcome [4] | outcome [5] | outcome [6] | outcome [11] | outcome [12]

COc1nc(-c2ccc3c(c2)OCO3)n(-c2ccc(NC(=O)CSc3ccccc3)cc2)n1
inactive: outcome [1] | outcome [2] | outcome [3] | outcome [4] | outcome [5] | outcome [6] | outcome [12] | plate-normalised HSF1 focus index [8] 1.06
0.993: SSMD [8]
6960: cell count [8]

CCN1CCN(Cc2ccc(-c3cc4c(N[C@H](C)c5ccccc5)ncnc4[nH]3)cc2)CC1
1.68: SSMD [8]
7280: cell count [8]
active: AC50 [1] 14.8 µM | AC50 [2] 5.26 µM | AC50 [3] 13.2 µM | AC50 [4] 0.0469 µM | AC50 [5] 18.6 µM | AC50 [6] 23.5 µM | viability [10, 15] 97.2% | viability [10, 19] 100% | viability [10, 27] 98% | viability [10, 35] 98.7% | viability [10, 37] 96.1% | viability [10, 39] 90.3% | viability [10, 41] 70.8% | viability [10, 43] 64.4%
inactive: plate-normalised HSF1 focus index [8] 1.06 | viability [10, 13] 113% | viability [10, 14] 121% | viability [10, 16] 117% | viability [10, 17] 110% | viability [10, 18] 123% | viability [10, 20] 120% | viability [10, 21] 110% | viability [10, 22] 127% | viability [10, 23] 108% | viability [10, 24] 118% | viability [10, 25] 109% | viability [10, 26] 124% | viability [10, 28] 115% | viability [10, 29] 106% | viability [10, 30] 129% | viability [10, 31] 102% | viability [10, 32] 123% | viability [10, 33] 119% | viability [10, 34] 146% | viability [10, 36] 112% | viability [10, 38] 114% | viability [10, 40] 118% | viability [10, 42] 117% | viability [10, 44] 105%

CN(C)C/C=C/C(=O)Nc1cc2c(Nc3ccc(F)c(Cl)c3)ncnc2cc1O[C@H]1CCOC1
inactive: plate-normalised HSF1 focus index [8] 0.64 | viability [10, 13] 118% | viability [10, 14] 114% | viability [10, 15] 123% | viability [10, 16] 107% | viability [10, 17] 116% | viability [10, 21] 107% | viability [10, 23] 117% | viability [10, 27] 102% | viability [10, 31] 122% | viability [10, 35] 120%
active: AC50 [1] 13.2 µM | AC50 [2] 23.5 µM | AC50 [3] 16.6 µM | AC50 [4] 16.6 µM | AC50 [5] 8.33 µM | AC50 [6] 29.6 µM | AC50 [11] 9.34 µM | IC50 [12] 4.17 µM | viability [10, 18] 100% | viability [10, 19] 97.9% | viability [10, 20] 99.7% | viability [10, 22] 80.6% | viability [10, 24] 99.9% | viability [10, 25] 70.1% | viability [10, 26] 66.7% | viability [10, 28] 96.3% | viability [10, 29] 67.5% | viability [10, 30] 69.5% | viability [10, 32] 94.8% | viability [10, 33] 62.7% | viability [10, 34] 63.1% | viability [10, 36] 94.2% | viability [10, 37] 6.05% | viability [10, 38] 46% | viability [10, 39] 8.68% | viability [10, 40] 66.6% | viability [10, 41] 3.87% | viability [10, 42] 22.5% | viability [10, 43] 0.219% | viability [10, 44] 6.79%
6000: cell count [8]
-10.2: SSMD [8]

CCN1CCN(CC(=O)Nc2ccc(-c3cccc4c(=O)cc(N5CCOCC5)oc34)c3sc4ccccc4c23)CC1
active: AC50 [1] 9.1 µM | AC50 [2] 18.7 µM | AC50 [3] 16.6 µM | AC50 [4] 11.8 µM | AC50 [5] 6.45 µM | AC50 [6] 5.9 µM | AC50 [11] 12.9 µM

Cc1nc2cnc3ccc(C#Cc4cccnc4)cc3c2n1-c1ccc(C(C)(C)C#N)cc1
active: AC50 [1] 0.468 µM | AC50 [2] 0.59 µM | AC50 [3] 0.166 µM | AC50 [4] 0.0296 µM | AC50 [5] 0.209 µM | AC50 [6] 1.18 µM | AC50 [11] 1.66 µM | IC50 [12] 2.63 µM
